Structures can show the parent of a compound that is named as a salt.
Experiments:
Conditions in all cases: 20 µM; incubation time: 27 h, anaerobic, 37 °C;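 for the amine columns active = adjusted P below 0.05 in both replicates with a change the same way and a mean fold change under 0.8 or over 1.25; inactive = the rest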
[1] = test system: Clostridium sporogenes DSM 1664; test: growth (OD595) fold change vs plate DMSO controls (fold change (ratio)); higher = more growth
Summary of the method: (§1)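 Anaerobic 27 h, 37 °C mGAM 96-well cultures were shaken, then read for absorbance at 595 nm. Values were blank-subtracted and corrected for compound background using 20 µM compound solutions in water. A calibration factor of 5 converted them to OD. Growth is the fold change versus the median of plate DMSO controls. Fold changes above 1.5 were set to NA, and values are the mean of 2 biological replicates.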

Escherichia coli IAI1 [2] = test: as above
Summary of the method: as §1

[3] = test system: Klebsiella aerogenes DSM 30053; test: as above
Summary of the method: as §1

[4] = test system: Ruminococcus gnavus DSM 108212; test: as above
Summary of the method: as §1

[5] = test system: Klebsiella aerogenes DSM 30053; test: fold change of Histamine concentration vs plate DMSO controls (fold change (ratio)); higher = more amine produced, active = hit call of the paper (significant change in both replicates, either direction)
Summary of the method: (§2)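 Amine values are fold changes relative to DMSO-only wells on the same plate. They derive from 27 h, 37 °C anaerobic mGAM cultures of four gut bacterial strains in 80 µL wells, dosed at 20 µM final, or 50 µM final for sweeteners. Extraction of the whole culture, LC–triple-quadrupole MS in dynamic MRM mode, external calibration curves and within-batch drift correction were used, with 2 biological replicates averaged.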

[6] = test system: Clostridium sporogenes DSM 1664; test: fold change of Tryptamine concentration vs plate DMSO controls (fold change (ratio)); higher = more amine produced, active = hit call of the paper (significant change in both replicates, either direction)
Summary of the method: as §2

[7] = test system: Ruminococcus gnavus DSM 108212; test: as above
Summary of the method: as §2

Escherichia coli IAI1 [8] = test: fold change of Putrescine concentration vs plate DMSO controls (fold change (ratio)); higher = more amine produced, active = hit call of the paper (significant change in both replicates, either direction)
Summary of the method: as §2

[9] = test system: Klebsiella aerogenes DSM 30053; test: as above
Summary of the method: as §2

Escherichia coli IAI1 [10] = test: fold change of Cadaverine concentration vs plate DMSO controls (fold change (ratio)); higher = more amine produced, active = hit call of the paper (significant change in both replicates, either direction)
Summary of the method: as §2

[11] = test system: Klebsiella aerogenes DSM 30053; test: as above
Summary of the method: as §2

[12] = test system: Ruminococcus gnavus DSM 108212; test: fold change of 2-Phenylethylamine concentration vs plate DMSO controls (fold change (ratio)); higher = more amine produced, active = hit call of the paper (significant change in both replicates, either direction)
Summary of the method: as §2

Row | Compound | growth [1] | growth (Escherichia coli IAI1 [2]) | growth [3] | growth [4] | fold change of Histamine concentration [5] | fold change of Tryptamine concentration [6] | fold change of Tryptamine concentration [7] | fold change of Putrescine concentration (Escherichia coli IAI1 [8]) | fold change of Putrescine concentration [9] | fold change of Cadaverine concentration (Escherichia coli IAI1 [10]) | fold change of Cadaverine concentration [11] | fold change of 2-Phenylethylamine concentration [12]
1 | CCCCc1c(C)nc(NCC)nc1OS(=O)(=O)N(C)C | 0.862 | 1.04 | 0.957 | 0.952 | 1.03 (inactive) | 1.06 (inactive) | 0.959 (inactive) | 0.985 (inactive) | 0.995 (inactive) | 1.01 (inactive) | 0.998 (inactive) | 0.996 (inactive)
2 | C[C@@H]1CC[C@H]2[C@@H](C)C(=O)O[C@@H]3O[C@@]4(C)CC[C@@H]1[C@]32OO4 [Artemisinin] | 0.953 | 0.972 | 1.02 | 1.13 | 1.01 (inactive) | 1.02 (inactive) | 1.03 (inactive) | 1.01 (inactive) | 1.01 (inactive) | 0.966 (inactive) | 1.01 (inactive) | 1.03 (inactive)
3 | c1cc2ccc3cccc4ccc(c1)c2c34 [Pyrene] | 1.01 | 0.96 | 0.997 | 0.936 | 0.993 (inactive) | 0.953 (inactive) | 1.03 (inactive) | 1.01 (inactive) | 1.05 (inactive) | 0.969 (inactive) | 1.03 (inactive) | 1 (inactive)
4 | COc1cc2c(c(OC)c1OC)-c1ccc(OC)c(=O)cc1[C@@H](NC(C)=O)CC2 [Colchicine] | 0.992 | 1.02 | 0.975 | 1.16 | 1.06 (inactive) | 1.02 (inactive) | 0.889 (inactive) | 1.04 (inactive) | 1.02 (inactive) | 1.04 (inactive) | 0.983 (inactive) | 0.829 (inactive)
5 | OC(Cn1cncn1)(c1ccc(F)cc1)c1ccccc1F (configuration not stated) | 1.15 | 1.06 | 1.01 | 0.99 | 1.01 (inactive) | 0.985 (inactive) | 0.984 (inactive) | 1.03 (inactive) | 1.02 (inactive) | 1.03 (inactive) | 0.992 (inactive) | 0.948 (inactive)
6 | CC[C@@]1([C@@H]2O[C@@H]([C@H]3O[C@@](O)(CO)[C@H](C)C[C@@H]3C)C[C@@H]2C)CC[C@H]([C@]2(C)CC[C@]3(C[C@H](O)[C@@H](C)[C@@H]([C@@H](C)[C@@H](OC)[C@H](C)C(=O)O)O3)O2)O1 [Monensin sodium salt] | 0.0614 | 1.09 | 1 | 0.204 | 0.975 (inactive) | 0.0398 (active) | 0.0682 (active) | 1.09 (inactive) | 1 (inactive) | 0.966 (inactive) | 0.999 (inactive) | 0.0948 (active)
7 | C1=Cc2cccc3cccc1c23 [Acenaphthylene] | 0.849 | 1.03 | 0.96 | 1.15 | 1.02 (inactive) | 0.962 (inactive) | 0.991 (inactive) | 1.02 (inactive) | 1 (inactive) | 1.02 (inactive) | 0.985 (inactive) | 0.996 (inactive)
8 | c1ccc2c(c1)cc1ccc3cccc4ccc2c1c34 [Benzo[a]pyrene] | 0.972 | 1.03 | 1.06 | 1.01 | 0.948 (inactive) | 1.03 (inactive) | 1.01 (inactive) | 0.977 (inactive) | 1.01 (inactive) | 1 (inactive) | 1 (inactive) | 1.04 (inactive)
9 | CCCC[N+]1(C)[C@@H]2C[C@@H](OC(=O)[C@H](CO)c3ccccc3)C[C@H]1[C@@H]1O[C@@H]12 (some centres not stated) [N-Butylscopolammonium bromide] | 0.954 | 1.22 | 0.974 | 1.06 | 1.03 (inactive) | 0.921 (inactive) | 0.946 (inactive) | 1.27 (inactive) | 1.01 (inactive) | 0.975 (inactive) | 0.99 (inactive) | 0.913 (inactive)
10 | Cc1nnc(-c2ccccc2)c(=O)n1N | 0.969 | 1.05 | 0.993 | 1.01 | 1.04 (inactive) | 0.988 (inactive) | 1.04 (inactive) | 0.965 (inactive) | 1 (inactive) | 1.03 (inactive) | 0.972 (inactive) | 1.13 (inactive)
11 | CON(C)C(=O)Nc1ccc(Cl)c(Cl)c1 | 1.07 | 1.01 | 1.01 | 1.07 | 0.924 (inactive) | 1.02 (inactive) | 0.969 (inactive) | 0.982 (inactive) | 1.02 (inactive) | 1.02 (inactive) | 1 (inactive) | 0.976 (inactive)
12 | CSc1nc(NC(C)C)nc(NC(C)C)n1 | 0.932 | 1.01 | 1.02 | 0.973 | 0.971 (inactive) | 0.943 (inactive) | 0.955 (inactive) | 0.946 (inactive) | 1.04 (inactive) | 1.01 (inactive) | 1.03 (inactive) | 1 (inactive)
13 | CNC(C)(C)Cc1ccccc1 [Mephentermine hemisulfate] | 1.05 | 0.976 | 0.99 | 0.991 | 0.952 (inactive) | 1.04 (inactive) | 1.24 (inactive) | 1.03 (inactive) | 0.952 (inactive) | 0.943 (inactive) | 1.01 (inactive) | 1.38 (inactive)
14 | C[C@]12CC[C@H](O)C[C@H]1CC[C@@H]1[C@@H]2CC[C@]2(C)[C@@H](C3=CC(=O)OC3)CC[C@]12O [Digitoxigenin] | 1.02 | 1.02 | 0.986 | 1 | 1.06 (inactive) | 1.05 (inactive) | 1.02 (inactive) | 1.03 (inactive) | 1.01 (inactive) | 1.01 (inactive) | 0.989 (inactive) | 1.03 (inactive)
15 | CCC1(C2=NCCN2)Cc2ccccc2O1 (configuration not stated) [Efaroxan hydrochloride] | 1.05 | 1.05 | 0.982 | 1.08 | 0.992 (inactive) | 0.939 (inactive) | 1.03 (inactive) | 0.97 (inactive) | 1.01 (inactive) | 1.06 (inactive) | 0.997 (inactive) | 1.01 (inactive)
16 | C#CCN(C)[C@H](C)Cc1ccccc1 [Selegiline hydrochloride] | 0.986 | 1.05 | 1.02 | 0.963 | 0.982 (inactive) | 1.11 (inactive) | 1.05 (inactive) | 1.07 (inactive) | 0.975 (inactive) | 1.03 (inactive) | 1.01 (inactive) | 1.06 (inactive)
